Experimental data taken from PubChem BioAssay (NCATS).
Where “and” joins values, the source holds several entries; their conditions need not be identical. Identical values can stand only once. Results filed as inconclusive are left out. Calls of active or inactive are those of the source. Calls follow the shape of the dose curve; as a rule, active = well fitted curve in the direction sought with a large enough effect; inconclusive = small, poorly fitted or top-dose-only effect, or another doubt; inactive = no such curve, though single readings can be large; an effect the other way counts as inactive or inconclusive.

Legend:
[1] = Viability qHTS for spleen associated tyrosine kinase inhibitor (SYKi) naive MV4-11 cells (AID 1963823); also: nearly all actives have a fitted effect of over 40% in size
Method in brief: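 qHTS, SYK inhibitor-naive MV4-11; 500 cells/well; 72 hr compound exposure, 37 C; CellTiter-Glo added, 10 min RT; luminescence read.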

[2] = Viability qHTS for spleen associated tyrosine kinase inhibitor (SYKi) drug resistant MV4-11 cells (AID 1963824); also: nearly all actives have a fitted effect of over 35% in size
Method in brief: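 CellTiter-Glo luminescence, read 10 min after reagent addition, reports viability after a 72 hr compound exposure. Cells are an MV4-11 line made resistant to SYK inhibition, seeded at 500 per well onto compound-containing plates.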

[3] = Quantitative highthroughput screen to assess conditional lethalithy of NOMO1 cells grown in RPMI1640 with untreated serum (RPMI+s) (AID 1963876); also: nearly all actives have a fitted effect of over 35% in size;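 as to Viability: 100% = DMSO wells and 0% = empty wells without cells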
Method in brief: (§1)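 Each medium arm—HPLM with 10% dialyzed FBS, or RPMI1640 with 5 mM glucose and 10% untreated or dialyzed FBS—was screened against an 11-point, 3-fold compound titration for 48 h at 37 °C, with CellTiter-Glo luminescence as endpoint.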

[4] = Quantitative highthroughput screen to assess conditional lethalithy of NOMO1 cells grown in RPMI1640 with dialyzed fetal bovine serum (RPMI+ds) (AID 1963877); also: nearly all actives have a fitted effect of over 30% in size;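 as to Viability: series mostly up to about 46 µM; 100% = DMSO control wells and 0% = empty wells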
Method in brief: as §1

[5] = Quantitative highthroughput screen to assess conditional lethalithy of NOMO1 cells grown in Human Plasma-Like Medium with dialyzed fetal bovine serum (HPLM+ds) (AID 1963878); also: nearly all actives have a fitted effect of over 35% in size;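 as to Viability: 100% = DMSO wells and 0% = empty wells on each plate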
Method in brief: as §1

[6] = Quantitative highthroughput screen to assess conditional lethalithy of P12 Ichikawa cells grown in Human Plasma-Like Medium with dialyzed fetal bovine serum (HPLM+ds) (AID 1963879); settings: Potency: viability; also: nearly all actives have a fitted effect of over 35% in size; as to Viability: series mostly up to about 46 µM
Method in brief: as §1

[7] = Quantitative highthroughput screen to assess conditional lethalithy of P12 Ichikawa cells grown in RPMI1640 with dialyzed fetal bovine serum (RPMI+ds) (AID 1963880); settings: Potency: P12-Ichikawa viability; also: nearly all actives have a fitted effect of over 35% in size;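 as to Viability: 100% = DMSO wells and 0% = empty wells on each plate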
Method in brief: as §1

[8] = Quantitative highthroughput screen to assess conditional lethalithy of P12 Ichikawa cells grown in RPMI1640 with untreated serum (RPMI+s) (AID 1963881); settings: Potency: viability; also: nearly all actives have a fitted effect of over 35% in size;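 as to Viability: series mostly up to about 46 µM; 100% = DMSO wells and 0% = empty wells without cells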
Method in brief: as §1

[9] = Quantitative highthroughput screen to assess conditional lethalithy of SEM cells grown in Human Plasma-Like Medium with dialyzed fetal bovine serum (HPLM+ds) (AID 1963882); also: nearly all actives have a fitted effect of over 35% in size; as to Viability: series mostly up to about 46 µM
Method in brief: as §1

[10] = Quantitative highthroughput screen to assess conditional lethalithy of SEM cells grown in RPMI1640 with unreated serum (RPMI+s) (AID 1963883); also: nearly all actives have a fitted effect of over 35% in size;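 as to Viability: 100% = DMSO wells and 0% = empty wells without cells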
Method in brief: as §1

[11] = Quantitative highthroughput screen to assess conditional lethalithy of SEM cells grown in RPMI1640 with dialyzed fetal bovine serum (RPMI+ds) (AID 1963884); also: nearly all actives have a fitted effect of over 35% in size;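 as to Viability: series mostly up to about 46 µM; 100% = DMSO control wells and 0% = empty wells without cells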
Method in brief: as §1

[12] = Cellular viability qHTS for adrenocortical cancer (ACC) cell line SW-13 (AID 1963989); settings: SW-13 ACC cells viability, CellTiter-Glo, 48 h; activity (max response): hits give low values; also: nearly all actives have a fitted effect of over 65% in size;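 as to activity (max response): cells grown in serum-free medium with ITS supplement; % is scaled to controls: 0 for no effect and ±100 for the full control effect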
Method in brief: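 SW-13 cells in ITS-supplemented serum-free DMEM were plated overnight, then exposed for 48 h at 37C to compound titrations (up to 46 uM final). Viability was read by CellTiter-Glo luminescence; four-parameter logistic fits gave IC50 and efficacy.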

[13] = Cellular viability qHTS for adrenocortical cancer (ACC) cell line NCI-H295R (AID 1963990); also: nearly all actives have a fitted effect of over 60% in size
Method in brief: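 Luminescent ATP read-out (CellTiter-Glo, 20 min RT) after 48 h drug exposure of NCI-H295R cells; a titration up to 46 uM final. Data normalized to doxorubicin (100% inhibition) and DMSO (0%); 4-parameter fit gives IC50, max response.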
Potency is read from the fitted curve at half-maximal effect.

C[C@@H](NCCCc1cccc(C(F)(F)F)c1)c1cccc2ccccc12
inactive: Potency [3] | Potency [4] | Potency [5] | Potency [6] | Potency [7] | Potency [8] | Potency [9] | Potency [10] | Potency [11]
active: Potency [1] 10.6 µM | Potency [2] 13.3 µM and 7.42 µM | Potency [12] 20.6 µM and 25.1 µM

O=C(CCN1CCN(C(=O)OCc2cc(Cl)cc(Cl)c2)CC1)c1ccc2[nH]c(=O)oc2c1
active: Potency [1] 20.6 µM and 8.33 µM | Potency [2] 16.6 µM
inactive: Potency [3] | Potency [4] | Potency [5]

O=C(O[C@H]1[C@@H]2C=CO[C@@H](O[C@@H]3O[C@H](CO)[C@@H](O)[C@H](O)[C@H]3O)[C@@H]2[C@@]2(CO)O[C@@H]12)c1ccccc1
inactive: Potency [1] | Potency [2]

CC(=O)O[C@H]1C[C@@]2(C)[C@@H](C[C@@H](O)[C@H]3[C@@]4(C)CC[C@@H](O)[C@@H](C)[C@@H]4CC[C@@]32C)/C1=C(\CCC=C(C)C)C(=O)O
inactive: Potency [1] | Potency [2]

C[C@H](NC(=O)Cc1cc(F)cc(F)c1)C(=O)N[C@H](C(=O)OC(C)(C)C)c1ccccc1
active: Potency [2] 14.8 µM
inactive: Potency [1] | Potency [3] | Potency [4] | Potency [5] | Potency [6] | Potency [7] | Potency [8] | Potency [9] | Potency [10] | Potency [11] | activity (max response) [12] 3.52%

Cc1nc(C(=O)NCC(=O)O)c(O)c2ccc(Oc3ccccc3)cc12
inactive: Potency [1] | Potency [2] | Potency [3] | Potency [4] | Potency [5] | Potency [6] | Potency [7] | Potency [8] | Potency [9] | Potency [10] | Potency [11]

O=C(c1cncc(Br)c1)N1CCC(N2CCCC2)CC1
inactive: Potency [1] | Potency [2] | Potency [3] | Potency [4] | Potency [5] | Potency [6] | Potency [7] | Potency [8] | Potency [9] | Potency [10] | Potency [11] | activity (max response) [12] 1.51% | Potency [13]

COc1ccc2[nH]cc(CCNC(C)=O)c2c1
inactive: Potency [1] | Potency [2] | Potency [3] | Potency [4] | Potency [5] | Potency [6] | Potency [7] | Potency [8] | Potency [9] | Potency [10] | Potency [11] | activity (max response) [12] -5.05% and -7.41% | Potency [13]

COc1ccc(C(O)C(C)OC2OC(CO)C(O)C(O)C2O)cc1 (stereo unspecified)
inactive: Potency [1] | Potency [2]

NC(=O)c1noc([C@H](CCCC2CCCCC2)CC(=O)NO)n1
active: Potency [1] 8.2 µM | Potency [2] 4.17 µM | Potency [3] 16600 nM | Potency [4] 23500 nM | Potency [5] 18700 nM | Potency [6] 23500 nM | Potency [7] 18700 nM | Potency [8] 18700 nM | Potency [9] 18700 nM | Potency [10] 16600 nM | Potency [11] 18700 nM

CC(C)OC(=O)C1=CN(C(=O)c2ccc(F)c(F)c2)CC(C)(C)c2c1[nH]c1ccccc21
inactive: Potency [3] | Potency [4] | Potency [5] | Potency [6] | Potency [7] | Potency [8] | Potency [9] | Potency [10] | Potency [11] | activity (max response) [12] -5.24% | Potency [13]
active: Potency [1] 8.33 µM | Potency [2] 13.2 µM

C=C(CCC1=C(C)[C@H]2[C@H](CC3[C@@H]4CC=C5C[C@@H](O)C[C@@H](O)[C@]5(C)C4[C@H](O)C[C@@]32C)O1)CO[C@@H]1O[C@H](CO)[C@@H](O)[C@H](O)[C@H]1O (stereo partly specified)
active: Potency [1] 0.611 µM | Potency [2] 0.485 µM

CC(C)C[C@H](NC(=O)CNC(=O)c1cc(Cl)ccc1Cl)B1OC(=O)CC(CC(=O)O)(C(=O)O)O1 (stereo partly specified)
active: Potency [1] 0.148 µM | Potency [2] 0.118 µM | Potency [3] 372 nM | Potency [4] 418 nM | Potency [5] 372 nM | Potency [6] 332 nM | Potency [7] 296 nM | Potency [8] 296 nM | Potency [9] 118 nM | Potency [10] 93.5 nM | Potency [11] 118 nM | Potency [12] 1.41 µM | Potency [13] 355 nM

Cn1cc(CNCC2CCN(c3ncc(C(=O)NO)cn3)CC2)c2ccccc21
active: Potency [1] 0.0661 µM | Potency [2] 0.0166 µM | Potency [3] 372 nM | Potency [4] 332 nM | Potency [5] 296 nM | Potency [6] 264 nM | Potency [7] 372 nM | Potency [8] 235 nM | Potency [9] 132 nM | Potency [11] 132 nM | Potency [12] 1.26 µM

CCCCCN(CCC12CC3CC(CC(C3)C1)C2)C(=O)NCCCc1ccncc1
active: Potency [1] 8.33 µM | Potency [2] 7.42 µM
inactive: Potency [3] | Potency [4] | Potency [5] | Potency [6] | Potency [7] | Potency [8] | Potency [9] | Potency [10] | activity (max response) [12] -15.8% | Potency [13]

CC(NCCc1ccc(O)cc1)C(O)c1ccc(O)cc1 (stereo unspecified)
inactive: Potency [1] | Potency [2] | Potency [3] | Potency [4] | Potency [5] | Potency [6] | Potency [7] | Potency [8] | Potency [9] | Potency [10] | activity (max response) [12] -9.55% | Potency [13]
